Bioassay records as filed in PubChem BioAssay.
A selection: hits, their analogues and other compounds. The true share with any hit is near 2.5%.
PK Bst: Pyruvate Kinase; purified pyruvate kinase, luminescence ATP production; ribose 5-phosphate activator present at AC10; Potency, µM; actives 1.2% (n = 51,000); in the data active means potency below about 11 µM; inconclusive means mostly about 12 µM to 25 µM;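 the screen sought inhibitors and activators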;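 further: scaled between full activation by ribose 5 phosphate and full inhibition by luteolin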
Luciferase inh: qHTS Assay for Inhibitors of Firefly Luciferase; AID 411, 2009; Potency, µM (titrated, usually from 57.1 µM), for the others: at the highest dose activity change, negative = inhibition, usual class: inhibitors; actives 2.2% (n = 72,000); purified firefly luciferase, luminescence, 8 min; active means well fitted inhibition curve with a large enough effect; inconclusive means small, poorly fitted or top-dose-only effect; further: nearly all actives have a fitted effect of over 40% in size
Target sequence (P08659 whole entry, looked up): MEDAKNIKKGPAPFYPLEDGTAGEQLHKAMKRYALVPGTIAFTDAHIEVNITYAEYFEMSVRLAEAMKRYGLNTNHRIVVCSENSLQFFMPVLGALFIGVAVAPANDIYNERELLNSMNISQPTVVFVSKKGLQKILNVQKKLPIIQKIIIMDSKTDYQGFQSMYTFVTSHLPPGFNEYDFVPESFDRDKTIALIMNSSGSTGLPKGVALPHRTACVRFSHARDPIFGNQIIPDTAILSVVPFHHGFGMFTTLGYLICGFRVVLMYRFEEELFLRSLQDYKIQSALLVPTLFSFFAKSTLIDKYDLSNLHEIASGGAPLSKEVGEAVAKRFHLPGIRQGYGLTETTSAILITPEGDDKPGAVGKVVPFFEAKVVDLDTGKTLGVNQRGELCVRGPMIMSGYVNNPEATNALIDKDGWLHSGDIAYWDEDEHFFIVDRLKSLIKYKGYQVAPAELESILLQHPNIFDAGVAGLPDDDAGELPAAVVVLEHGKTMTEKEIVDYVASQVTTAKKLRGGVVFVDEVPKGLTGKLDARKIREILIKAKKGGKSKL
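Compounds were tested as concentration series (qHTS) against purified P. pyralis luciferase with luciferin and 10 uM ATP in 50 mM imidazole pH 7.2, 50 mM KCl, 7 mM MgCl2, 0.01% Tween 20, 0.05% BSA. Luminescence was read after 8 min at ambient temperature.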
An asterisk follows results filed as active; i = inactive; ? = inconclusive; · = not tested or not shown; ! = not active in a repeat; [ ] = another dose, or the depositor's remark. Unless noted, on the % scale 0 is the no-effect control and ±100 the full control effect; potency means the concentration at half of the fitted maximal effect.

SMILES | PK Bst | Luciferase inh
Cn1c(COc2ccccc2)nnc1SCCN1CCOCC1 | >57 | 0.9%
CCOc1ccc(-c2nc(C#N)c(NCC(C)C)o2)cc1 | >25.6 | -3.5%[25.5 µM]
O=C(N[C@@H](CO)[C@@H](O)c1ccc([N+](=O)[O-])cc1)C(Cl)Cl | · | -0.3%[25.5 µM]
O=C(Nc1ccc(CN2CCCCC2)cc1)c1ccc(Br)o1 | >57 | 12.6µM*
Cc1cccc(-n2ncc3c(NCc4ccc5c(c4)OCO5)ncnc32)c1 | >57 | -1.0%
O=C(Nc1cccc(-c2cn3cccnc3n2)c1)c1ccco1 | · | -16.1%
CCCNC(=O)c1cc(-c2ccc(OC)cc2)on1 | >57 | 7.94µM*
Cc1cc(NC(=O)c2ccc3c(c2)OCO3)no1 | · | 7.94µM*
CC(=O)c1cc2c(cc1NC(=O)Nc1cccc(Cl)c1)OCCO2 | >57 | -5.1%
C/C(=C\C(=O)c1ccc(C)o1)Nc1ccc2c(c1)OCO2 | · | -15.4%
Cc1ccc(-n2c(N)c(C(=O)N3CCOCC3)sc2=S)cc1 | >57 | -0.3%
O=C1OCCC1Sc1nnc(-c2ccco2)o1 (centres undefined) | >57 | 0.2%
CC1CCc2nc(NC(=O)CN3CCOCC3)sc2C1 (centres undefined) | >57 | -9.2%
COc1ccc(NC(=O)C2CCC(=O)N2S(=O)(=O)c2ccc(C)cc2)c(OC)c1 (centres undefined) | 11.3* | -1.2%
CN(C)S(=O)(=O)c1ccc2c(c1)/C(=C/c1cc3c([nH]1)CCCC3)C(=O)N2 | · | 25.1µM*
CN(C(=O)c1ccc2c(c1)OCO2)C1(C(=O)NC2CCCC2)CCCCC1 | ? | -1.2%
CC(C)(C)NC(=O)CN(C(=O)CCN1CCCc2ccccc21)C(C)(C)C | >57 | 0.3%
NCCNS(=O)(=O)c1ccc(N)cc1 | · | 0.2%[11.4 µM]
O=C(Nc1ccc2c(c1)OCCO2)c1ccc2nccnc2c1 | ? | 10µM*
CCCn1c(=NC(=O)c2ccncc2)c(C(=O)OCC)cc2c(=O)n3cccc(C)c3nc21 | >57 | 0.3%
N#CCSc1nc2cc(C(=O)N3CCCC3)ccc2c(=O)n1Cc1ccccc1 | >57 | -0.5%
CCOc1ccc(C(=O)CCNC(Cc2cnc[nH]2)C(=O)O)cc1 (centres undefined) | · | 0.2%
COC(=O)CCC(=O)c1oc2ccc(Br)cc2c1N | · | 12.6µM*
O=c1[nH]c2ccccc2c2nc3ccccn3c12 | 4.33* | ?
Cc1nn2c3c(cnc2c1-c1ccccc1)C(=O)CCC3 | >57 | 1.4%
SMILES | PK Bst | Luciferase inh
CCN1CCc2nc(NC(=O)c3ccc4c(c3)OCCO4)sc2C1 | · | 15.8µM*
CCN(CC)c1nc2nonc2nc1N(CC)CC | >57 | -24.3%
OC(c1ccc2c(c1)OCO2)c1nccc2ccccc12 (centres undefined) | · | 5.6%
CN(C)S(=O)(=O)N1CCC(c2ccc(F)cc2)C(COc2ccc3c(c2)OCO3)C1 (centres undefined) | >57 | 0.3%
O=C(C1CCN(S(=O)(=O)c2cccc3cccnc23)CC1)N1CCc2ccccc21 | 9.69* | 3.9%
Cc1[nH]nc2c1C(c1ccccc1F)CC(=O)N2 (centres undefined) | >57 | -0.2%
Cc1cccc(N2CCN(C(=O)c3cc4ccccc4oc3=O)CC2)c1C | · | -0.7%
O=C(Nc1cccc2nsnc12)c1cccs1 | >11.4 | 15.8µM*!
COC(=O)c1cccc(Nc2cc(C)nc(-c3ccccc3O)n2)c1 | >25.6 | -1.6%[25.5 µM]
COc1ccc(C2NC(=O)NC3=C2CCc2ccccc23)cc1 (centres undefined) | · | 4.4%
c1ccc2sc(-c3ccc4c(c3)OCO4)nc2c1 | · | 1.58µM*
COCCNC(=O)COc1cc(=O)n(C)c2ccccc12 | >57 | -4.8%
CC(C)CC(=O)Nc1ccc(-c2cn3ccsc3n2)cc1 | 2.67* | 3.16µM*
CCC(C)c1ccc(NC(=O)c2cccnc2)cc1 (centres undefined) | · | 25.1µM*
CCc1nc(SCC(=O)N2CCCC2)c2ccccc2n1 | >57 | -1.5%
Clc1ccc(Br)cc1-c1nc(-c2ccncc2)no1 | >57 | 0.2%
O=C1CN2CCN(CC2)CC(=O)Nc2ccc(cc2)S(=O)(=O)c2ccc(cc2)NC(=O)CN2CCN(CC2)CC(=O)Nc2ccc(cc2)S(=O)(=O)c2ccc(cc2)N1 | · | 0.2%[11.4 µM]
COc1ccc2oc(C(=O)CCC(=O)O)c(N)c2c1 | · | -0.5%
CCC(=O)Nc1cccc(NC(=O)c2ccc3c(c2)OCCO3)c1 | · | 15.8µM*
O=C(OC1CCOC1=O)c1ccc2ccccc2n1 (centres undefined) | >57 | -2.5%
O=c1c(-c2ccc(O)cc2)coc2cc(O)ccc12 | · | 10µM*!
COc1ccccc1-c1cc(Nc2ccc(F)cc2)ncn1 | · | 1.1%[2.29 µM]
Cc1ccc(C(=O)OCC(=O)c2ccc(Cl)s2)s1 | i | 15.8µM*
c1ccc2c(c1)NC(c1ccncc1)n1c-2nc2ccccc21 (centres undefined) | i | -29.1%[25.5 µM]
Brc1ccc(-c2nnc(-c3ccc4c(c3)OCO4)o2)o1 | i | -27.5%
SMILES | PK Bst | Luciferase inh
Oc1[nH]c2ccccc2c1C=NCC1CCCO1 (centres undefined) | >57 | -0.2%
CCn1nc(NC(=O)c2cccnc2)c2cc3ccccc3nc21 | >25.6 | -1.7%[25.5 µM]
COc1ccc(-c2nnc(-c3ccc(N)cc3)o2)cc1 | 3.27* | 7.94µM*
CC1CCN(C(=O)c2cc(-c3ccccc3O)on2)CC1 | · | 10µM*
c1ccc(CCc2ccccc2-c2nc(-c3cccnc3)no2)cc1 | · | 1.7%
Cc1cccc(-n2ncc3c(NC4CCCCC4)ncnc32)c1 | · | 10µM*
CCOC(=O)Nc1cc(C)ccc1OC | >57 | 1.7%
COc1ccc(-c2cc(C(=O)N3CCOCC3)no2)cc1OC | >57 | -7.5%
COc1cccc(N2CC(O)=C(c3nc4ccccc4c(=O)[nH]3)C2=N)c1 | 2.88* | -6.0%
COc1ccccc1NC(=O)c1oc2ccccc2c1NC(=O)c1cc(OC)c(OC)c(OC)c1 | >57 | -6.1%
Cc1ccc(C(=O)Nc2ccc3c(c2)OCO3)cc1S(=O)(=O)N1CCCC1 | >57 | -23.4%
CN(c1ccccc1C(=O)Nc1ccc2c(c1)OCO2)S(C)(=O)=O | >57 | -1.4%
Cn1cc(/C=N/n2cnc3scc(-c4ccc(Cl)cc4)c3c2=O)c2ccccc21 | >57 | 1.9%
CCOc1cc(C(=O)NC)cc(OCC)c1OCC | >57 | -0.8%
CC(C)(C)n1ncc2c(=O)n(CC(=O)NCCc3ccccc3)cnc21 | >57 | -1.7%
Cn1nnc(NC(=O)c2ccc(C(C)(C)C)cc2)n1 | ? | 10µM*
C=CCOc1ccc(/C=C/C(C)=N\O)cc1 | · | 15.8µM*
CN(C)c1oc(-c2ccco2)nc1C#N | >57 | -2.5%
CCNc1cc2oc(=O)c(CN3CCOCC3)c(C)c2cc1C | · | -1.4%
Cc1c(O)c(=O)n(-c2ccccc2)n1C | · | 1.8%[25.5 µM]
COc1ccc2c(c1)-c1ccccc1S(=O)(=O)N2C(C)=O | >57 | 2.0%
COc1ccccc1-n1c(SCC(=O)Nc2ccccc2F)nc2[nH]ncc2c1=O | >57 | -1.5%
CCCCOC(=O)CSc1nc2c(c(=O)[nH]c(=O)n2C)n1C/C=C(\C)Cl | >57 | 1.3%
O=S(=O)(Nc1ccc(-c2cn3ccsc3n2)cc1)c1ccc2c(c1)OCCO2 | >57 | -8.2%
CCC(C(=O)Nc1nccs1)c1ccccc1 (centres undefined) | · | -2.9%
SMILES | PK Bst | Luciferase inh
CCN(CC(=O)Nc1ccc2c(c1)OCCO2)CC(=O)Nc1cc(C)on1 | >57 | 1.3%
CCOC(=O)N/C(N)=N/c1nc2ccccc2s1 | · | 12.6µM*
Cc1nc2cc(NC(=O)N3c4ccccc4CC3C)ccc2o1 (centres undefined) | ? | 12.6µM*
CC1CN(c2nn3c(=O)c4ccccc4nc3c3ccccc23)CC(C)O1 (centres undefined) | ? | 1.0%
CCC(=O)c1ccc(OCC(=O)O)cc1 | >57 | -5.4%
CN(C)c1nc(N)nc(Nc2ccccc2C#N)n1 | · | -2.2%
